Common to all, as to assay: DAPPL (digital affinity profiling via proximity ligation, sequencing); 10 mM Tris-HCl pH 7.5, 50 mM NaCl, 1 mM DTT, 4% glycerol, room temperature, 30 min; GST-TFs on glutathione beads, 16-mer random dsDNA library, 0.1% formaldehyde crosslink after washing; high values mean tight binding
One experiment addresses T1, FEV (Homo sapiens, UniProt Q99581 1-238).
T1 sequence: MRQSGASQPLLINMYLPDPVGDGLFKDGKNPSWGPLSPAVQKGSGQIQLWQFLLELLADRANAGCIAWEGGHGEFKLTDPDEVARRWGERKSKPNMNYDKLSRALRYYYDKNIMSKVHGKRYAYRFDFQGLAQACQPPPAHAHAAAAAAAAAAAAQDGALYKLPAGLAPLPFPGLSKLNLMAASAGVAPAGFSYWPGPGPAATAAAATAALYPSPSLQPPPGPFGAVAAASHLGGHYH
The settings on record: protein: recombinant; tags: N-terminal GST; dsDNA, one strand shown. The method in brief: (§1)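 Binding signal is given per hexamer as its read frequency for a factor divided by its frequency in the tag-only sample. GST-fused human transcription factors were expressed in yeast, captured on glutathione beads, barcoded with DNA and pooled with that sample, then incubated with 200 nmole of a 16-mer random double-stranded DNA library in Tris/NaCl/DTT/glycerol buffer for 30 min at room temperature. The pools were then washed, crosslinked, proximity-ligated, amplified by PCR and sequenced on an Illumina NextSeq500.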

The target of a further experiment is ETV5 (Homo sapiens, UniProt P41161 1-510). The settings on record: protein: recombinant; tags: N-terminal GST; dsDNA, one strand shown. The method in brief:
as §1

A further experiment deals with HSF1 (Homo sapiens, UniProt Q00613 1-529). The settings on record: protein: recombinant; tags: N-terminal GST; chain copies: 3; dsDNA, one strand shown. The essentials: as §1
Chain of HSF1 (Q00613 whole entry): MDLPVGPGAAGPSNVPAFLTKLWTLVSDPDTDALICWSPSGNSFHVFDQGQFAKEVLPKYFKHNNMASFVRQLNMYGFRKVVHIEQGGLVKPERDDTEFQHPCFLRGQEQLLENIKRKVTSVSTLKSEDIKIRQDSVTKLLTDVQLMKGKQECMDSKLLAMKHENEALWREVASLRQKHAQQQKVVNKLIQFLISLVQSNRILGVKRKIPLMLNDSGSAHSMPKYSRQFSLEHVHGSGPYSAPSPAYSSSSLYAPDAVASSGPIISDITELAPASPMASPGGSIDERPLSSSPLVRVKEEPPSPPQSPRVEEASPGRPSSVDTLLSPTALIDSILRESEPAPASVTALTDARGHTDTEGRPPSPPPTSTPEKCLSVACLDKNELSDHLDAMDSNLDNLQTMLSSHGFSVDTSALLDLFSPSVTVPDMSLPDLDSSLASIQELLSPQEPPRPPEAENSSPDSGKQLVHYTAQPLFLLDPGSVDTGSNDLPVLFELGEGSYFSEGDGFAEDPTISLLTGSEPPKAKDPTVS
A further experiment has as its target T2, SPIC (Homo sapiens, UniProt Q8N5J4 1-248).
T2 sequence: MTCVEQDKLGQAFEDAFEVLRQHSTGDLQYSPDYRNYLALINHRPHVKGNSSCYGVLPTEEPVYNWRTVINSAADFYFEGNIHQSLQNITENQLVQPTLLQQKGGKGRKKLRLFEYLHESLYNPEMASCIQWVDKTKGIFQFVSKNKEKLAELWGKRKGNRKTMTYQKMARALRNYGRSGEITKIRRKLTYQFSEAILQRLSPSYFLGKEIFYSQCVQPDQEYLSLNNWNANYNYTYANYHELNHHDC
The settings on record: protein: recombinant; tags: N-terminal GST; dsDNA, one strand shown. The essentials:
as §1

Another experiment addresses ELF4 (Homo sapiens, UniProt Q99607 1-663). The settings on record: protein: recombinant; tags: N-terminal GST; dsDNA, one strand shown. The essentials:
as §1

The next experiment addresses T3, ELK4 (Homo sapiens, UniProt P28324-2 1-405).
T3 sequence: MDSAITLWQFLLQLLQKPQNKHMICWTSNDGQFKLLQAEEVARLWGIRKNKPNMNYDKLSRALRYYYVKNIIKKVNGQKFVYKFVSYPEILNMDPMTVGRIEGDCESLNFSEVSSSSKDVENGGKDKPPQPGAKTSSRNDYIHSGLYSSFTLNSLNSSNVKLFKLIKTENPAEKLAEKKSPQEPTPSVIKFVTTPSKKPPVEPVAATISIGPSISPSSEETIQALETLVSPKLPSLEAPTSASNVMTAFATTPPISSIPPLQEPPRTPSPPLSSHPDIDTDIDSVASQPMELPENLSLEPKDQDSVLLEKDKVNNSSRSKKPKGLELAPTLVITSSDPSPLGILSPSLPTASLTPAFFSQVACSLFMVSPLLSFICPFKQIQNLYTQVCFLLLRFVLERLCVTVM
The settings on record: protein: recombinant; tags: N-terminal GST; dsDNA, one strand shown. The essentials:
as §1

In a further experiment the target is T4, ETV2 (Homo sapiens, UniProt O00321 1-342).
T4 sequence: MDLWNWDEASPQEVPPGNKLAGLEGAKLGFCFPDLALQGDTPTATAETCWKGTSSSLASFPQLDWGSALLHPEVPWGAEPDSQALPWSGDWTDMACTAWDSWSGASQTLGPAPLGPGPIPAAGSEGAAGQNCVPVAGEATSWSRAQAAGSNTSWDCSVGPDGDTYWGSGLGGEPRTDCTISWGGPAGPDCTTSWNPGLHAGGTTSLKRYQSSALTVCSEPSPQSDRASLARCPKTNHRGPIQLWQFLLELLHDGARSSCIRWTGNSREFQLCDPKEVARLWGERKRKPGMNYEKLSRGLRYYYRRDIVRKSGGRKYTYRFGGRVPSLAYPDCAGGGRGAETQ
The settings on record: protein: recombinant; tags: N-terminal GST; dsDNA, one strand shown. The method in brief:
as §1

In another experiment the target is T5, ELF3 (Homo sapiens, UniProt P78545 1-371).
T5 sequence: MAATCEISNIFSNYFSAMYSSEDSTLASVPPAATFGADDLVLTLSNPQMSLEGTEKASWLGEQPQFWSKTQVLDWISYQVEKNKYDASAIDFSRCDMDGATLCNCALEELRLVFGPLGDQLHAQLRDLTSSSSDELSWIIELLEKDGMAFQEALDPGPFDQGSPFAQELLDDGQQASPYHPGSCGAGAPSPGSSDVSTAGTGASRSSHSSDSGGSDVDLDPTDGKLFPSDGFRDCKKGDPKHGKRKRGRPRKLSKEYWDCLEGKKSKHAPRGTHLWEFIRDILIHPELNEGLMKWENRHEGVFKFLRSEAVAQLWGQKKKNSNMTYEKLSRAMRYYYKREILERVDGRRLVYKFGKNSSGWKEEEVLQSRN
The settings on record: protein: recombinant; tags: N-terminal GST; dsDNA, one strand shown. The method in brief:
as §1

A further experiment concerns the target CRX (Homo sapiens, UniProt O43186 1-299). The settings on record: protein: recombinant; tags: N-terminal GST; dsDNA, one strand shown. The method in brief:
as §1

A further experiment deals with ETV1 (Homo sapiens, UniProt P50549 1-477). The settings on record: protein: recombinant; tags: N-terminal GST; dsDNA, one strand shown. The essentials:
as §1

A further experiment deals with T6, ERF (Homo sapiens, UniProt P50548 1-548).
T6 sequence: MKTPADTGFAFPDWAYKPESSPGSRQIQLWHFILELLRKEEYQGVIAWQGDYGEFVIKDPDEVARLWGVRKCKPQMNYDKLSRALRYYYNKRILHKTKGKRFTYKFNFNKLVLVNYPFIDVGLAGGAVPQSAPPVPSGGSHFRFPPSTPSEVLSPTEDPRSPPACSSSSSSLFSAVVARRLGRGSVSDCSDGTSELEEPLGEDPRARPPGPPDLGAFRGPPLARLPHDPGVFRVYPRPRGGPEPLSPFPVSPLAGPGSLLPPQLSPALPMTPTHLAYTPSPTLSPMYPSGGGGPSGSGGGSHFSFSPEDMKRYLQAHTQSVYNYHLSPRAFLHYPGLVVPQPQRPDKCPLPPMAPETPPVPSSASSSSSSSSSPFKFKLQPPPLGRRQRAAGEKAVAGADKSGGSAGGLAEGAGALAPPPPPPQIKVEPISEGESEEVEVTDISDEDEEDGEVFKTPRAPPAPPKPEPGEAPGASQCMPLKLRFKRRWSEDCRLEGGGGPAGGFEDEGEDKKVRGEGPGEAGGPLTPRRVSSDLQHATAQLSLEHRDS
The settings on record: protein: recombinant; tags: N-terminal GST; dsDNA, one strand shown. The essentials:
as §1

For another experiment, the target named is T7, ETV3L (Homo sapiens, UniProt Q6ZN32 1-361).
T7 sequence: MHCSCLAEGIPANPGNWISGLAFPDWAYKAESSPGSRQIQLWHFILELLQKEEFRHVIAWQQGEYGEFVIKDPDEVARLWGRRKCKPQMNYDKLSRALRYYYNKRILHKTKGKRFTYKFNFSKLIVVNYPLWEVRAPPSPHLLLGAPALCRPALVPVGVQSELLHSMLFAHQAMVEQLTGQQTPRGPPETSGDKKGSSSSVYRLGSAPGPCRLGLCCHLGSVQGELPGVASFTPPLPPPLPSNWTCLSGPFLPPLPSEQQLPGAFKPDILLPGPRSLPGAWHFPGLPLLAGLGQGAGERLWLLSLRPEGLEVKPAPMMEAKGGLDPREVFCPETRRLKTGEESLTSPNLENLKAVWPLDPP
The settings on record: protein: recombinant; tags: N-terminal GST; dsDNA, one strand shown. The essentials: as §1

The next experiment has as its target T8, ETS2 (Homo sapiens, UniProt P15036 1-469).
T8 sequence: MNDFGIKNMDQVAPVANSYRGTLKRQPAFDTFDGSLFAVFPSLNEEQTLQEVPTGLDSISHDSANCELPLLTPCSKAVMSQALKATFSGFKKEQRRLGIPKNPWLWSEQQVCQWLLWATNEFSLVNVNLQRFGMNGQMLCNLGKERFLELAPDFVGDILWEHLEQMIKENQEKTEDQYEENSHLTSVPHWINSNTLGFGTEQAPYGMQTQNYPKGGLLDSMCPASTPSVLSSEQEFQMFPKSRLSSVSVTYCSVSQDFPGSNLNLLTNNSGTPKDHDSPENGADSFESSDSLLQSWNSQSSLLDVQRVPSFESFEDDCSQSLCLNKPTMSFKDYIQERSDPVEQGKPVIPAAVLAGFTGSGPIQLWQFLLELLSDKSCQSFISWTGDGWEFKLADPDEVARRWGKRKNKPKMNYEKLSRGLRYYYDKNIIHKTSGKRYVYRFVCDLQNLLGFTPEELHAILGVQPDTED
The settings on record: protein: recombinant; tags: N-terminal GST; dsDNA, one strand shown. The essentials: as §1

In the next experiment the target is T9, SPDEF (Homo sapiens, UniProt O95238 1-335).
T9 sequence: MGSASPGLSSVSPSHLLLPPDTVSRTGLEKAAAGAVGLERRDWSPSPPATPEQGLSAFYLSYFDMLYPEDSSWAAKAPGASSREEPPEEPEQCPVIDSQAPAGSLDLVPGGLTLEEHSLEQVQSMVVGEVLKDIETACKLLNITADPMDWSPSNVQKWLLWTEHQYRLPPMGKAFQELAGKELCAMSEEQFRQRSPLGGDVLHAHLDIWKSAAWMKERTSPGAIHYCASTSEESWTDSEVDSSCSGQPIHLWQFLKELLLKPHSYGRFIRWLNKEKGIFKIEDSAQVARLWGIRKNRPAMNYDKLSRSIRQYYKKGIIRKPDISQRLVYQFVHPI
The settings on record: protein: recombinant; tags: N-terminal GST; dsDNA, one strand shown. The method in brief:
as §1

In a further experiment the target is T10, ETV7 (Homo sapiens, UniProt Q9Y603 1-341).
T10 sequence: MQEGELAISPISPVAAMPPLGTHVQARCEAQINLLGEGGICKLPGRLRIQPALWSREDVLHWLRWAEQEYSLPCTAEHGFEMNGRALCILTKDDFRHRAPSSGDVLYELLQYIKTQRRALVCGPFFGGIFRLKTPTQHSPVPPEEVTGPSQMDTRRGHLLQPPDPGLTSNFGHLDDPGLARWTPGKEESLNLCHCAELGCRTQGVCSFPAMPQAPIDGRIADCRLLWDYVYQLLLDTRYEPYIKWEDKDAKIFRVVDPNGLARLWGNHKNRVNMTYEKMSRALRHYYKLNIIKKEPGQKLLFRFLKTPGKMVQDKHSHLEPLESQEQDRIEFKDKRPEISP
The settings on record: protein: recombinant; tags: N-terminal GST; dsDNA, one strand shown. The essentials:
as §1

The next experiment addresses T11, ELF5 (Homo sapiens, UniProt Q9UKW6-2 1-255).
T11 sequence: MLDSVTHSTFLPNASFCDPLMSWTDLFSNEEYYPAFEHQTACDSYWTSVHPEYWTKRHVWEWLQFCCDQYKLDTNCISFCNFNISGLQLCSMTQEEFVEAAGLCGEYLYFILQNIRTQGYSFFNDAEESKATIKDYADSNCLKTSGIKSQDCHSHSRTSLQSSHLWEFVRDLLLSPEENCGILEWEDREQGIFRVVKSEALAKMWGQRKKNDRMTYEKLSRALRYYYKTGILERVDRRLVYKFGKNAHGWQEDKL
The settings on record: protein: recombinant; tags: N-terminal GST; dsDNA, one strand shown. The method in brief:
as §1

The target in another experiment is T12, ETV3 (Homo sapiens, UniProt P41162-2 1-143).
T12 sequence: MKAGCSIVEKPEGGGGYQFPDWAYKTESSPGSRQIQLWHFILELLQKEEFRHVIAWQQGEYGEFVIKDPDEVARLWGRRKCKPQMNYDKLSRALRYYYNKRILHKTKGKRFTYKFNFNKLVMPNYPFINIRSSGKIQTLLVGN
The settings on record: protein: recombinant; tags: N-terminal GST; dsDNA, one strand shown. The essentials: as §1

Another experiment has as its target ETV6 (Homo sapiens, UniProt P41212 1-452). The settings on record: protein: recombinant; tags: N-terminal GST; dsDNA, one strand shown. The method in brief:
as §1

Chain of ETV5 (P41161 whole entry): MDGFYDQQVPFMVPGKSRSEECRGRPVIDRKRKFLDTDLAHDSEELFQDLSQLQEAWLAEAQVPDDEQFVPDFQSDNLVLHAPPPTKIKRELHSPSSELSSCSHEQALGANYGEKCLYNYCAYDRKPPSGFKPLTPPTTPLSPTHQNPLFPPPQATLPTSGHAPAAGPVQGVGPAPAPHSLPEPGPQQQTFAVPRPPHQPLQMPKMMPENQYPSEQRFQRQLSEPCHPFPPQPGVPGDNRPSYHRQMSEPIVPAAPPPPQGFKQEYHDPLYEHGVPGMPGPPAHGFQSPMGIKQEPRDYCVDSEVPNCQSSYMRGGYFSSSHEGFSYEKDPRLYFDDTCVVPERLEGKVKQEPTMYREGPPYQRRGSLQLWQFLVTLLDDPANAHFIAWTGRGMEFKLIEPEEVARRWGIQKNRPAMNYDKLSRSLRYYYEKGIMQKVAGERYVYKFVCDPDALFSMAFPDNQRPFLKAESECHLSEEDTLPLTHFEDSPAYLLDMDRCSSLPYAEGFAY
Chain of ETV6 (P41212 whole entry): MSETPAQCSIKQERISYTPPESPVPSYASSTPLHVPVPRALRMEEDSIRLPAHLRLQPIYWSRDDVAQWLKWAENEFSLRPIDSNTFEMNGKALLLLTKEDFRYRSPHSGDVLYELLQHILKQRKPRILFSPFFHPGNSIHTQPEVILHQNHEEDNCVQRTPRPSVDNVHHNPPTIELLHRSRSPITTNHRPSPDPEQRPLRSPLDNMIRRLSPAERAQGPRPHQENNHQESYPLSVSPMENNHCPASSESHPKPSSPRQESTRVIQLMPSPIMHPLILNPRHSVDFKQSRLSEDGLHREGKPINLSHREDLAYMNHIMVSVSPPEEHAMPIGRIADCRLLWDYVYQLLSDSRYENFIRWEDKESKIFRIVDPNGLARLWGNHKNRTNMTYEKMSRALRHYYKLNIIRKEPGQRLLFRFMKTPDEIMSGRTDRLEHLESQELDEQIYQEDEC
Chain of ELF4 (Q99607 whole entry): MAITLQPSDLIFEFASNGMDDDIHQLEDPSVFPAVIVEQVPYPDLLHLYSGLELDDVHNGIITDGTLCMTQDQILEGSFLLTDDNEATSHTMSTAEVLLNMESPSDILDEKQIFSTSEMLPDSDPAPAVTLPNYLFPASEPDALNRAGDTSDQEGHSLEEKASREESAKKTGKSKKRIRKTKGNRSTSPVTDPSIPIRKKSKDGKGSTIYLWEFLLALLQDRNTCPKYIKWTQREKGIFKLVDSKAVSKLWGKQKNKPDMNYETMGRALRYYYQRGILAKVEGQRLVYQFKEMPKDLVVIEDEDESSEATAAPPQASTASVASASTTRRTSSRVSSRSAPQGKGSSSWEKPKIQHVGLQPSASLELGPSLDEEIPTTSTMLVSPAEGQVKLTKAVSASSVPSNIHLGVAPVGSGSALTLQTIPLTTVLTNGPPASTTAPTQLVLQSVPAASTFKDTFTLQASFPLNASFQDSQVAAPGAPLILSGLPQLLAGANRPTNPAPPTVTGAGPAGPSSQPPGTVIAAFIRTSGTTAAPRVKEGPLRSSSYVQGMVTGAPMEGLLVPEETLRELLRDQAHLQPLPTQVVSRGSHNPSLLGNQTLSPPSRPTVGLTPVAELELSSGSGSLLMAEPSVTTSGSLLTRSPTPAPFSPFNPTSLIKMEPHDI
Chain of CRX (O43186 whole entry): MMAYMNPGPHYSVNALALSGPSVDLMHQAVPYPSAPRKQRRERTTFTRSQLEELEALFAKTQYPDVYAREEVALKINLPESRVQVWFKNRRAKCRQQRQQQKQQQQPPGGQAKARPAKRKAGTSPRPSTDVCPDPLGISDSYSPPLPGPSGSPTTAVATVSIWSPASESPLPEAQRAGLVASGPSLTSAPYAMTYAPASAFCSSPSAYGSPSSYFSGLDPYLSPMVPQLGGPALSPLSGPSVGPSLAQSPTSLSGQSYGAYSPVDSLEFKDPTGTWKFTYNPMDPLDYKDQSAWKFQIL
Chain of ETV1 (P50549 whole entry): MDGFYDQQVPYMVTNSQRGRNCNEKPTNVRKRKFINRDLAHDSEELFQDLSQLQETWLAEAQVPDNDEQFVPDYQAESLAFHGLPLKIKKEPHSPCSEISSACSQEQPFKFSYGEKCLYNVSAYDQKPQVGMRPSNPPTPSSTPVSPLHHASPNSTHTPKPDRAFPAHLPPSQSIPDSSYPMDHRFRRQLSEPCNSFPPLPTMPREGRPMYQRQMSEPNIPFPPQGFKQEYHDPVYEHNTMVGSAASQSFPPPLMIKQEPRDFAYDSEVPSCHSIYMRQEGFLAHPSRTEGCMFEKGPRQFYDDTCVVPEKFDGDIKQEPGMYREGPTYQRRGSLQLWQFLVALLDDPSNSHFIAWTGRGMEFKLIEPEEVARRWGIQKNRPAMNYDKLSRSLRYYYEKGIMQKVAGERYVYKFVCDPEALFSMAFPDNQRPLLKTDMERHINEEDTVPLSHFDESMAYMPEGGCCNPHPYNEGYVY

In the case of GCTTTA, the binding signal was 1.04 fold enrichment (6-mer frequency, TF over GST control) with FEV; 1.06 fold enrichment (6-mer frequency, TF over GST control) with ETV5; 1.25 fold enrichment (6-mer frequency, TF over GST control) in the experiment with HSF1; 1.13 fold enrichment (6-mer frequency, TF over GST control) in the experiment with SPIC; 1.14 fold enrichment (6-mer frequency, TF over GST control) with ELF4; 1.2 fold enrichment (6-mer frequency, TF over GST control) with ELK4. The binding signal is 1.16 fold enrichment (6-mer frequency, TF over GST control) with ETV2; 1.13 fold enrichment (6-mer frequency, TF over GST control) with ELF3; 1.81 fold enrichment (6-mer frequency, TF over GST control) with CRX; 1.06 fold enrichment (6-mer frequency, TF over GST control) with ETV1; 1.25 fold enrichment (6-mer frequency, TF over GST control) with ERF; 1.15 fold enrichment (6-mer frequency, TF over GST control) with ETV3L. For the same sequence, the binding signal with ETS2 was 1.2 fold enrichment (6-mer frequency, TF over GST control); in the experiment with SPDEF it was 1.06 fold enrichment (6-mer frequency, TF over GST control); with ETV7, 1.19 fold enrichment (6-mer frequency, TF over GST control); in the experiment with ELF5, 1.08 fold enrichment (6-mer frequency, TF over GST control); with ETV3, 1.13 fold enrichment (6-mer frequency, TF over GST control); with ETV6, 1.1 fold enrichment (6-mer frequency, TF over GST control).

The record behind these values is publication PMC7862700, “An all-to-all approach to the identification of sequence-specific readers for epigenetic DNA modifications on cytosine”.
